# Source: PubChem BioAssay (National Center for Advancing Translational Sciences (NCATS))
# Sampled rows, rich in hits. Any-hit rate of the full collection: about 11%.
# PLK1 PBD inh = blocks phosphopeptide binding to human PLK1 polo-box domain. P53350. Plk1 PBD binding of FITC phosphopeptide, fluorescence polarization. Potency, µM, hits mostly inhibitors. 2.8% of 360,000 active. AID 720504; note: series mostly up to about 57 µM; nearly all actives have a fitted effect of over 65% in size
# HP1b binding inh = inhibitors of HP1-beta chromodomain binding to methylated histone tails; P83916; AlphaScreen HP1-beta / biotin-H3K9me3 peptide binding; Potency, µM (doses to about 114 µM), most hits filed as inhibitors; 0.56% of 390,000 active; note: nearly all actives have a fitted effect of over 70% in size
#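 AlphaScreen: HP1-beta (50 nM) preformed 30 min with biotin-H3(1-18)K9me3 peptide (50 nM) in PBS pH 7.4, 0.01% Tween-20. Compound added for 30 min at RT, then streptavidin donor/nickel chelate acceptor beads (10 ug/mL) for 30 min.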
# VDR inhibitor = vitamin D3 receptor (human) inhibition; VDR-SRC2-3 peptide fluorescence polarization, 2 h; Potency, µM, hits mostly inhibitors; 0.93% of 400,000 active; P11473
#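 The screen uses fluorescence polarization to detect compounds that interfere with recruitment of the SRC2-3 coactivator peptide to VDR; plates are read after 2 h at room temperature.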
# JMJD2A Tudor inh = inhibitors of human JMJD2A Tudor domain; O75164; AlphaScreen JMJD2A-Tudor / H3K4me3 peptide binding; Potency, µM (highest dose often 114 µM), actives largely listed as inhibitors; 4.4% of 390,000 active; AID 504339; note: nearly all actives have a fitted effect of over 50% in size
# Target sequence (O75164 whole entry, looked up, the tested form may be a part): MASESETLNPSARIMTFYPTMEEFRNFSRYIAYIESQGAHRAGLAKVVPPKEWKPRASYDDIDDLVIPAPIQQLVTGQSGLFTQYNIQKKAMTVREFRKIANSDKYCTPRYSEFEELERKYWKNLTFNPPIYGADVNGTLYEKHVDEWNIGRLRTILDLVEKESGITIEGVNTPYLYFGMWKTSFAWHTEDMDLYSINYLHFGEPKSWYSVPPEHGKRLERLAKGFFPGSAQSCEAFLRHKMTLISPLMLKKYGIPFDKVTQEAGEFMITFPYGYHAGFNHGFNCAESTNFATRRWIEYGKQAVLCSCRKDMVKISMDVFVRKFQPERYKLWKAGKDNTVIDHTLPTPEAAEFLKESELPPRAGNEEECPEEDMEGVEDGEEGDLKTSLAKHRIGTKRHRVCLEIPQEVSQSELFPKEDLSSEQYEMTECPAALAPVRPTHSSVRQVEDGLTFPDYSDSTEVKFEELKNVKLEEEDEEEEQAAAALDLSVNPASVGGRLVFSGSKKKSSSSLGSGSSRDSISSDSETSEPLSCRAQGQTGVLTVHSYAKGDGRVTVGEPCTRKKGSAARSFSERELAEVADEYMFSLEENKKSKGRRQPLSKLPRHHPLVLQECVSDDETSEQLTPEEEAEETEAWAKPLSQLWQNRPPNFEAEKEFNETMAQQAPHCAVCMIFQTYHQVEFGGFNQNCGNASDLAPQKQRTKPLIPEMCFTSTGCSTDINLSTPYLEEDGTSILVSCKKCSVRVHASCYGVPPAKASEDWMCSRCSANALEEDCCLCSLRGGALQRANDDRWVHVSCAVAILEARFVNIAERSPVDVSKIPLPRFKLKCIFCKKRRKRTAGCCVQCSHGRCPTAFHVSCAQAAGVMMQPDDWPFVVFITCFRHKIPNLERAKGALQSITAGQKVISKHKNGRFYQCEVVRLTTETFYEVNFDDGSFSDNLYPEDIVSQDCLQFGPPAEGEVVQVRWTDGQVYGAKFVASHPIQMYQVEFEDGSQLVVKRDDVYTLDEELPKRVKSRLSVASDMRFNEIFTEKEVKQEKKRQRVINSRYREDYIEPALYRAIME
# BAZ2B block = blocks human BAZ2B; Q9UIF8; AlphaScreen BAZ2B-H3K14Ac peptide displacement; Potency, µM (top dose mostly 114 µM), usual class: inhibitors; 4.4% of 360,000 active; AID 504333; note: nearly all actives have a fitted effect of over 60% in size
#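 AlphaScreen displacement: compounds (up to 110uM) incubated 30 min at room temperature with a preformed 50 nM BAZ2B/50 nM biotinylated H3K14Ac peptide complex in PBS pH 7.4 with Tween-20. Donor and acceptor beads at 10 ug/mL final added, 20 min light-protected before reading.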
# G9a inh = G9a (human) methyltransferase inhibition. Potency, µM (highest dose often 102 µM), most hits filed as inhibitors. Q96KQ7. 8.8% of 350,000 active. G9a H3K9 monomethylation, AlphaScreen, 2 h; note: nearly all actives have a fitted effect of over 75% in size
#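 AlphaScreen detection with an anti-monomethyl H3K9 antibody quantified product after a 2 h room-temperature reaction containing 500 nM biotinylated H3K9 peptide, 20 µM SAM and 20 nM enzyme, which had been preincubated 15 min with compound.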
# A number is an active result; n = inactive; u = inconclusive; x = not tested or not shown; [ ] = remark or other dose. Calls come from the whole dose curve; as a rule, active = well fitted curve in the direction sought with a large enough effect; inconclusive = small, poorly fitted or top-dose-only effect, or another doubt; inactive = no such curve, though single readings can be large; an effect the other way counts as inactive or inconclusive.
SMILES,PLK1 PBD inh,HP1b binding inh,VDR inhibitor,JMJD2A Tudor inh,BAZ2B block,G9a inh
CC1(C)Cc2c(sc3nnn(Cc4ccccc4)c(=O)c23)CO1,u,n,n,n,n,13µM
COc1cccc(NC2c3ccccc3C(=O)N2Cc2ccccc2Cl)c1 (stereo not given),n,n,n,n,n,x
COc1ccc(C(=O)CSc2nccn2C)cc1,n,n,n,n,n,50µM
CC1(C)C(c2ccco2)=[N+]([O-])C2(CCCCC2=O)N1O (stereo not given),n,n,n,n,n,u
CN(c1ccccc1)c1ccc(/C=N/N2CCOCC2)cc1,n,50µM,n,45µM,50µM,u
CC(=O)N1CCN(S(=O)(=O)c2ccc(S(=O)(=O)NC3CCCCC3)cc2)CC1,n,n,n,n,n,50.1µM
O=C(COC(=O)c1c2ccccc2cc2ccccc12)NCC(F)(F)F,n,n,n,n,n,n
Cc1cc(N2CCN(c3ccc(C(F)(F)F)cc3[N+](=O)[O-])CC2)c2ccccc2n1,n,n,n,44.7µM,25.1µM,x
CC(=O)c1c(C)nn(-c2ccccc2)c1C,n,n,n,n,n,n
Cc1ccc(CNC(=O)N2CCN(c3ccc(C)cc3)CC2)cc1,n,n,n,n,n,u
Cc1ccc(NC(=O)Nc2c[nH]c(=O)[nH]c2=O)c(Cl)c1,x,n,n,n,n,n
CN(CC1CCOCC1)C(=O)CC1C(=O)NCCN1Cc1ccccc1F (stereo not given),n,n,n,u,n,x
CCOC(=O)N1CCC(Nc2c(-c3ccccc3)c(=O)c2=O)CC1,n,n,n,n,n,56µM
CCn1c2ccccc2c2cc(NC(=O)CN(C)CC(=O)Nc3ccc(N4CCOCC4)cc3)ccc21,n,n,n,u,28.2µM,39.8µM
O=C(N/N=C(\c1ccccc1)c1cccnc1)c1cccc(F)c1,n,n,n,45µM,56µM,n
CCOC(=O)N1CCC(N2C(=O)c3ccccc3C2Nc2ccc(S(=O)(=O)N3CCOCC3)cc2)CC1 (stereo not given),n,n,n,n,n,44.7µM
COc1ccc(NC(=S)NCCc2c[nH]c3ccc(OC)cc23)c(OC)c1,n,n,n,u,44.7µM,x
COc1cc(CN2CCCC(CO)(Cc3ccccc3F)C2)ccc1O (stereo not given),n,n,n,n,n,x
O=C(O)CSCc1cn2cc(Cl)ccc2n1,n,n,n,u,n,50.1µM
Oc1ccc(Br)cc1-c1cc(-c2ccccc2F)[nH]n1,n,n,n,n,n,n
N#CC1=C2SCC(O)(c3ccccc3)N2C(=O)CC1c1ccccc1 (stereo not given),n,n,n,n,u,39.8µM
Cc1ccc(NC(=O)C(=O)NNC(=O)c2cccs2)cc1,n,n,n,n,n,4µM
C[C@@H]1CCC[C@H](C)N1,x,x,n,x,x,n[5.15 µM]
CCN1CCN(c2cc(C)c3cc(NC(=S)N4CCN(c5ccc(F)cc5)CC4)ccc3n2)CC1,n,n,n,n,n,u
Cc1ccc(NCc2ccccc2O)cc1,n,n,n,u,u,n[2.33 µM]
SMILES,PLK1 PBD inh,HP1b binding inh,VDR inhibitor,JMJD2A Tudor inh,BAZ2B block,G9a inh
COc1cc(C(=O)O)nc2ccc([N+](=O)[O-])cc12,n,n,n,n[11.4 µM],50.1µM,17.8µM
Cc1cc(C)cc(Nc2cc(-c3ccccc3)nc(C)n2)c1,x,n,n,n,n,n
CCOc1cc(/C=N/NC(=O)c2ccccn2)ccc1OC(=O)c1cccs1,n,n,n,n,n,n
COc1ccc(CCC(=O)N2CCc3ccccc32)cc1,n,n,n,n,n,n[12.7 µM]
O=C1C(Cl)=C(N2CCCCC2)C(=O)N1c1ccccc1Cl,n,n,u,n,n,n[12.7 µM]
CCn1nnc2cc(C(=O)Nc3cc(C)ccc3C)ccc21,x,n,n,n,n,n
O=C(O)CCCNc1ccc(S(=O)(=O)Nc2ccccc2C(=O)O)cc1C(=O)O,n,n,n,n,u,50µM
COc1ccc(CN(C)Cc2c(O)ccc3ccccc23)cc1,u,n,n,n,n,18µM
Cc1cc(OCC(=O)NCCO)ccc1Cl,n,n,n,n,n,n
Cc1noc(C)c1-c1ccc2ncnc(N3CCOCC3)c2c1,x,x,50µM,x,x,n[0.501 µM]
O=C(C1CCN(Cc2ccc(Cl)cc2)CC1)N1CCN(C(c2ccccc2)c2ccccc2)CC1,n,u,n,u,79µM,20µM
CCOc1ccc(C2C=C(c3ccccc3)Nc3nnnn32)cc1 (stereo not given),n,n,n,n,n,50.1µM
Cc1cn2c(=O)cc(COC(=O)c3ccc(NC(=O)c4ccc(C(C)(C)C)cc4)cc3)nc2s1,x,n,n,n,n,n
CC(C)c1nnc(NC(=O)CCC(=O)Nc2ccc3cn[nH]c3c2)s1,u,n,n,n,n,n
O=c1ccc2[n+]([O-])c3ccc(O)cc3oc-2c1,n,u,11.2µM,n,10µM,10µM
COc1ccc(C2CC(c3ccccc3)Oc3ccc(C(C)(C)C)cc32)cc1 (stereo not given),x,n,n,n,x,x
COc1ccc(/C=C2\SC(=S)N(CC3CCCO3)C2=O)cc1 (stereo not given),n,u,n,u,8.9µM,x
O=C(Nc1ccc(-c2nnc3n2CCCCC3)cc1)c1cc2ccccc2o1,n,n,n,n,n,n
Cc1ccc(C)n1-c1ccc(-c2nnco2)cc1,x,x,x,x,n,45µM
COc1ccc(C2=NN(C(=O)c3cccc([N+](=O)[O-])c3)C(c3cccc([N+](=O)[O-])c3)C2)cc1 (stereo not given),n,n,n,n,n,u
COc1ccc(-c2cc(C(F)(F)F)nc(SCCC(=O)Nc3cc(C)ccc3O)n2)cc1,x,n,n,n,n,n
Cc1ccc(/C=N/n2cc(-c3ccccc3)[nH]c2=S)s1,n,n,n,u,n,u
Nc1c2c(nc3ccccc13)N(c1ccccc1)CC2,n,u,n,35.5µM,n,u
CN(C)C(=O)C#Cc1ccccc1,n,n,n,n,n,n
COc1ccc(CNc2nc3nc(C)c(Cl)c(=O)n3[nH]2)cc1,n,n,n,n[11.4 µM],n,56µM
SMILES,PLK1 PBD inh,HP1b binding inh,VDR inhibitor,JMJD2A Tudor inh,BAZ2B block,G9a inh
CCc1nc(N2CCCCC2C)c2oc3ccccc3c2n1 (stereo not given),n,n,n,n,n,n
Cc1ccc(C(=O)CSC2=C(C#N)C(c3ccco3)C3=C(CC(C)(C)CC3=O)N2)cc1 (stereo not given),n,n,n,u,u,40µM
COc1ccc(NC(=S)NCCc2c[nH]c3ccccc23)c(OC)c1,n,n,n,n,44.7µM,50.1µM
CCOC(=O)C1=C(COC(=O)CNC(=O)c2ccc(Cl)cc2Cl)NC(=O)NC1C (stereo not given),n,n,n,n,n,n
COc1cccc(-c2c(C(=O)N/N=C(\C)c3cccs3)nnn2-c2nonc2N)c1,n,n,n,n,n,n
CN(CC(=O)Nc1ccc(F)cc1)C(=O)COC(=O)c1ccc(-c2ccccc2)cc1,n,n,n,n,n,n[0.501 µM]
O=S(=O)(c1ccc(OCc2nc3ccccc3s2)c(Cl)c1)N1CCOCC1,n,n,n,n[11.4 µM],n,50.1µM
